MAPPIT interaction score data for five molecules are collected here from the supplement of paper PMC10105736.

What all share (test): MAPPIT interaction score (arbitrary units); higher = stronger binary interaction signal, active = hit call of the paper
Experiment [1] concerns the target CG17217. Conditions: MAPPIT configuration: N-N; pair source set: Finley_Y2H.
Experiment [2] deals with PIG-T. Conditions: MAPPIT configuration: N-N; pair source set: DPIM.
Experiment [3] has as its target Prosalpha6T. The note with it: pair source set: Lit-BM-16.
Experiment [4] deals with Prosbeta3. The note with it: MAPPIT configuration: N-C; pair source set: Lit-BM-16.
Experiment [5] has as its target Rpt2. Conditions: pair source set: Lit-BM-16.
Experiment [6] has as its target Rpt4. The note with it: pair source set: Lit-BM-16.
Experiment [7] concerns the target CG17162. The note with it: MAPPIT configuration: N-C; pair source set: screen_4.
The target in experiment [8] is CG17770. The note with it: pair source set: RRS.
The target of experiment [9] is CG15576. The note with it: MAPPIT configuration: N-N; pair source set: Curagen_low_conf.
The target of experiment [10] is CG17224. Conditions: MAPPIT configuration: N-N; pair source set: Finley_Y2H.

Unmarked numbers belong to inactive results.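 Rule for the calls: active = MAPPIT score above the 99th percentile of random reference set scores in the same batch; inactive = at or below it.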
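Note: HEK293T cells with Epo stimulation, STAT-responsive firefly luciferase reporter, fold induction versus unstimulated cells divided by the larger fold induction of two negative controls lacking either bait or prey.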

B1: Prosalpha2 (protein)
chain: MATERYSFSLTTFSPSGKLVQLEYALAAVSGGAPSVGIIASNGVVIATENKHKSPLYEQHSVHRVEMIYNHIGMVYSGMGPDYRLLVKQARKIAQTYYLTYKEPIPVSQLVQRVATLMQEYTQSGGVRPFGVSLLICGWDNDRPYLYQSDPSGAYFAWKATAMGKNAVNGKTFLEKRYSEDLELDDAVHTAILTLKEGFEGKMTADNIEIGICDQNGFQRLDPASIKDYLASIP
For B1, the MAPPIT interaction score in experiment [1] was 1.84; in experiment [2] it was 0.383; in [3] (MAPPIT configuration: N-C) it was 2.29; in experiment [3] (MAPPIT configuration: N-N), -0.206; in [4], 1.69; in experiment [5] (MAPPIT configuration: N-C), -1.15. In addition, the MAPPIT interaction score in experiment [5] (MAPPIT configuration: N-N) was 0.523; in experiment [6] (MAPPIT configuration: N-C), 0.723; in experiment [6] (MAPPIT configuration: N-N), -0.155.

B2: B-H1 (protein)
chain: MKDSMSILTQTPSEPNAAHPQLHHHLSTLQQQHHQHHLHYGLQPPAVAHSIHSTTTMSSGGSTTTASGIGKPNRSRFMINDILAGSAAAAFYKQQQHHQQLHHHNNNNNSGSSGGSSPAHSNNNNNINGDNCEASNVAGVGVLPSALHHPQPHPPTHPHTHPHALMHPHGKLGHFPPTAGGNGLNVAQYAAAMQQHYAAAAAAAAARNNAAAAAAAAAAAAAAGVAAPPVDGGVDGGVGLAPPAGGDLDDSSDYHEENEDCDSGNMDDHSVCSNGGKDDDGNSVKSGSTSDMSGLSKKQRKARTAFTDHQLQTLEKSFERQKYLSVQERQELAHKLDLSDCQVKTWYQNRRTKWKRQTAVGLELLAEAGNFAAFQRLYGGSPYLGAWPYAAAAGAAHGATPHTNIDIYYRQAAAAAAMQKPLPYNLYAGVPSVGVGVGVGVGPAPFSHLSASSSLSSLSSYYQSAAAAASAANPGGPHPVAPPPSVGGGSPPSGLVKPIPAHSASASPPPRPPSTPSPTLNPGSPPGRSVDSCSQSDDEDQIQV
Consider B2, for which the MAPPIT interaction score in experiment [7] was 4.06 (active).

B3: Rtf1 (protein)
chain: MGKRRTQSLIDSNSSDSDSESETNLESDLMSLAKKRKKPQTAAKSSSRSDSDSDWANNKAGAPSSKKKKRQKPSRDSSSSESNWDDDSQDERQPARQSPAQTQQEHKPPEQASQPAQLSEQEEGEVSDSDSDKSKSNSSSSGSDSSSSSSSSDSEFDDGFDDDLMGDDEDRRRLNGLSEKERETEIYKRIEQREIMRTRWEIERKLKLARRGEKNQEKSKNKGERAKKKKEKREKKARKAREAQAPLPTQASTSTLLDVEPKPSNEVRSASPLSTPALNRDAASTSAAVASIMPDDAASSAGVSDYFDHKERSKERKKNVEANKTDDKRSNAMALLKAKREGKAKREEEEAKRMAEKDRDDDKEELDSVSGCKSAVKLKASEIYSDDSGSSDWDEEEKPAGKRSRSNSSKASSESEDEEKAPQRPVFITTREDLNKLRLSRYKMERFVNLPIFESTVLNCFVRISIGNNGQKPVYRVAEIVGVVETGKIYSLGTTRTNRGLRLKHGTQERVFRLEFISNQEFTENEFNKWNEVCQQSHVQMPTIDLIAIKQNDIKKALNYEFKDEDVDKIVEEKNRFRNRPTNYAMKKTCLMKERDAAMLRGDYDIAQDLGQQIDELENRASELDKRRSHTLNLISYINDRNRKKNVEDAEKAILEEARANKGLKISDPFTRRITQPRMGFKGAKKDEDDMQLAPLPPPPPGKKRPNEAGTSSASVRSTDSKDYSLYSLHDFDIDLDVPLPVNTNSVPKPASKPAETVSKRSLNLEDYKKKRGLI
In the case of B3, the MAPPIT interaction score in experiment [8] (MAPPIT configuration: N-C) was 0.216; in experiment [8] (MAPPIT configuration: N-N), -0.281.

B4: Yp3 (protein)
chain: MMSLRICLLATCLLVAAHASKDASNDRLKPTKWLTATELENVPSLNDITWERLENQPLEQGAKVIEKIYHVGQIKHDLTPSFVPSPSNVPVWIIKSNGQKVECKLNNYVETAKAQPGFGEDEVTIVLTGLPKTSPAQQKAMRRLIQAYVQKYNLQQLQKNAQEQQQQLKSSDYDYTSSEEAADQWKSAKAASGDLIIIDLGSTLTNFKRYAMLDVLNTGAMIGQTLIDLTNKGVPQEIIHLIGQGISAHVAGAAGNKYTAQTGHKLRRITGLDPAKVLSKRPQILGGLSRGDADFVDAIHTSTFAMGTPIRCGDVDFYPNGPSTGVPGSENVIEAVARATRYFAESVRPGSERNFPAVPANSLKQYKEQDGFGKRAYMGLQIDYDLRGDYILEVNAKSPFGQRSPAHKQAAYHGMHHAQN
As to B4, in [9], the MAPPIT interaction score was 0.532.

B5: Ddc (protein)
chain: MSHIPISNTIPTKQTDGNGKANISPDKLDPKVSIDMEAPEFKDFAKTMVDFIAEYLENIRERRVLPEVKPGYLKPLIPDAAPEKPEKWQDVMQDIERVIMPGVTHWHSPKFHAYFPTANSYPAIVADMLSGAIACIGFTWIASPACTELEVVMMDWLGKMLELPAEFLACSGGKGGGVIQGTASESTLVALLGAKAKKLKEVKELHPEWDEHTILGKLVGYCSDQAHSSVERAGLLGGVKLRSVQSENHRMRGAALEKAIEQDVAEGLIPFYAVVTLGTTNSCAFDYLDECGPVGNKHNLWIHVDAAYAGSAFICPEYRHLMKGIESADSFNFNPHKWMLVNFDCSAMWLKDPSWVVNAFNVDPLYLKHDMQGSAPDYRHWQIPLGRRFRALKLWFVLRLYGVENLQAHIRRHCNFAKQFGDLCVADSRFELAAEINMGLVCFRLKGSNERNEALLKRINGRGHIHLVPAKIKDVYFLRMAICSRFTQSEDMEYSWKEVSAAADEMEQEQ
Take B5: the MAPPIT interaction score in experiment [10] is 0.0861.
